From PubChem BioAssay (NCATS) come the findings set out here.

Records with an inconclusive call do not appear. More than one record can exist for a structure, and the calls need not agree. Active and inactive are the calls of the source. Calls follow the shape of the dose curve; as a rule, active = well fitted curve in the direction sought with a large enough effect; inconclusive = small, poorly fitted or top-dose-only effect, or another doubt; inactive = no such curve, though single readings can be large; an effect the other way counts as inactive or inconclusive.

The subject of assay [1] is MCC-26. Nature of the assay: qHTS assay to identify novel small-molecules to repurpose for Merkel cell carcinoma treatment (AID 1296009). Also: nearly all actives have a fitted effect of over 60% in size. Also: potency is read from the fitted curve at half-maximal effect. The settings on record: MCC and control cell lines, CellTiter-Glo viability, 72 h; series mostly up to 46 µM. The gist of the method:
(§1)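 qHTS format: cells treated with library compounds in DMSO across 8 (NPC) or 11 (MIPE) concentrations. Readout after 72 hr at 37 degree celsius was CellTiter-Glo luminescence.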

In assay [2] the test system is MKL-1. The assay is described as above. The settings on record: MCC and control cell lines, CellTiter-Glo viability, 72 h; series mostly up to 46 µM. The gist of the method:
as §1

For assay [3], the system named is MKL-2. The assay is described as above. The settings on record: MCC and control cell lines, CellTiter-Glo viability, 72 h; series mostly up to 46 µM. In outline: as §1
Assay [4] has as its system NIH3T3. The assay is described as above. The settings on record: MCC and control cell lines, CellTiter-Glo viability, 72 h. The gist of the method: as §1
Assay [5] has as its system UISO. The description is as above. Particulars: MCC and control cell lines, CellTiter-Glo viability, 72 h; series mostly up to 46 µM. The gist of the method: as §1
The test system of assay [6] is WaGa. Described as above. The settings on record: MCC and control cell lines, CellTiter-Glo viability, 72 h; series mostly up to 46 µM. The gist of the method:
as §1

Assay [7] relates to C33A. Nature of the assay: Primary qHTS to identify gynecologic anti-cancer compounds using libraries of approved drugs and bioactive compounds (AID 1345084). Also: nearly all actives have a fitted effect of over 55% in size. The settings on record: Gynecologic cancer cell panel viability, ATPlite luminescence, 48 h; series mostly up to 57.5 µM. In outline:
(§2)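 Five-point cytotoxicity, 48 h drug exposure at 37 C, 5% CO2, on cells seeded 16 h beforehand. ATP content read by ATPlite luminescence.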

Assay [8] has as its system CAOV3. Described as above. Particulars: Gynecologic cancer cell panel viability, ATPlite luminescence, 48 h; series mostly up to 57.5 µM. The gist of the method:
as §2

Assay [9] has as its system CASKI. Described as above. Particulars: Gynecologic cancer cell panel viability, ATPlite luminescence, 48 h; series mostly up to 57.5 µM. In outline:
as §2

For assay [10], the system named is Es-2. The assay is described as above. Particulars: Gynecologic cancer cell panel viability, ATPlite luminescence, 48 h; series mostly up to 57.5 µM. In outline: as §2
Assay [11] deals with Hek293T. Described as above. The settings on record: Gynecologic cancer cell panel viability, ATPlite luminescence, 48 h, control line for the selectivity index; series mostly up to 57.5 µM. The gist of the method:
as §2

Assay [12] has as its system JEG-3. The description is as above. The settings on record: Gynecologic cancer cell panel viability, ATPlite luminescence, 48 h; series mostly up to 57.5 µM. The gist of the method:
as §2

In assay [13] the test system is OV90. Described as above. Particulars: Gynecologic cancer cell panel viability, ATPlite luminescence, 48 h; series mostly up to 57.5 µM. In outline:
as §2

Assay [14] concerns PA-1. The description is as above. The settings on record: Gynecologic cancer cell panel viability, ATPlite luminescence, 48 h; series mostly up to 57.5 µM. The gist of the method: as §2
The subject of assay [15] is SKOV3. The assay is described as above. The settings on record: Gynecologic cancer cell panel viability, ATPlite luminescence, 48 h; series mostly up to 57.5 µM. The gist of the method: as §2
For assay [16], the system named is Tov-21-G. The description is as above. The settings on record: Gynecologic cancer cell panel viability, ATPlite luminescence, 48 h; series mostly up to 57.5 µM. In outline: as §2
Assay [17] deals with Tov112D. Described as above. Particulars: Gynecologic cancer cell panel viability, ATPlite luminescence, 48 h; series mostly up to 57.5 µM. In outline:
as §2

Assay [18] in a line: Drug repurposing screens with cells derived from glioblastoma tumor samples (AID 1345199). Also: nearly all actives have a fitted effect of over 40% in size. Also: potency is read from the fitted curve at half-maximal effect. Particulars: GBM patient neurospheres viability, ATP luminescence, 48 h. In outline: (§3)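 Four patient lines of CD133+ GBM neurospheres were screened at several concentrations; hits were retested in those lines plus three slower-growing GBM lines, using 48-hour treatment and ATP-based viability.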

In assay [19] the test system is astro. The assay is described as above. Particulars: viability, ATP luminescence, 48 h; series mostly up to 45.9 µM. In outline:
as §3

Assay [20] deals with HeLa. Nature of the assay: Primary qHTS to identify gynecologic anti-cancer compounds using libraries of approved drugs and bioactive compounds (AID 1345084). Also: nearly all actives have a fitted effect of over 55% in size. Particulars: Gynecologic cancer cell panel viability, ATPlite luminescence, 48 h; series mostly up to 57.5 µM. The gist of the method: as §2
[21] abbreviates: at 44.8 µM (top of the series) unless noted.
Setting [22] is: at 45.9 µM (top of the series), tumour line B.
Setting [23] is: at 45.9 µM (top of the series), tumour line D.
[24] abbreviates: at 46.1 µM (top of the series), tumour line C.
% is scaled to controls: 0 for no effect and ±100 for the full control effect.

For the compound `CC(C)(Sc1cc(C(C)(C)C)c(O)c(C(C)(C)C)c1)Sc1cc(C(C)(C)C)c(O)c(C(C)(C)C)c1`, the Potency entry in [1], in assay [2], in assay [3], in assay [5], in assay [6] and in [7] was “inactive” each time. Further, the Potency entry in assay [8], in assay [9], in assay [10], in assay [11], in [12] and in assay [13] was “inactive” in each case. The Potency result in assay [14], in [15], in [16], in [17] and in [19] was “inactive” each time. In assay [4] (setting [21]), the compound was classed as inactive. The activity, negative = cell killing in assay [18] (at 20 µM (top of the series), tumour line C) is -9.49% (inactive); in assay [18] (at 21.2 µM (top of the series), tumour line B), -22% (inactive). Further, in assay [18] (tumour line A), the Potency was 4.47 µM (active).

For the compound `NC(=O)N1c2ccccc2CC(=O)c2ccccc21`, the Potency result in assay [1], in assay [2], in assay [5], in assay [6], in assay [7] and in assay [8] was “inactive” in each case. In addition, the Potency result in [9], in assay [10], in assay [20], in assay [11], in assay [12] and in assay [13] was “inactive” throughout. Moreover, the Potency entry in assay [14], in assay [15], in [16], in [17] and in assay [19] was “inactive” throughout. In [3], the Potency is 6.68 µM (active) and inactive. Also, the call in assay [4] (setting [21]) was inactive. Besides, the activity, negative = cell killing in assay [18] (setting [22]) is -29.6% (inactive); in assay [18] (setting [23]) it was -1.67% (inactive); in assay [18] (setting [24]) it was -9.41% (inactive).

For `CC1=NN(c2ccccc2)C(=O)C1`, the Potency result in assay [1], in [2], in assay [3], in assay [5], in assay [6] and in [7] was “inactive” each time. For the same compound, the Potency entry in [8], in assay [9], in assay [10], in [20], in assay [11] and in [12] was “inactive” throughout. Moreover, the Potency result in assay [13], in [14], in assay [15], in assay [16], in [17] and in [19] was “inactive” throughout. Further, the result in [4] (setting [21]) was inactive. In addition, the activity, negative = cell killing was -3.42% (inactive) in [18] (setting [22]); -8.39% (inactive) in assay [18] (setting [23]); -29.7% (inactive) in assay [18] (at 46 µM (top of the series), tumour line A); -6.42% (inactive) in assay [18] (setting [24]).

As for `N[C@@H](C(=O)N[C@@H]1C(=O)N2C(C(=O)O)=C(Cl)CS[C@H]12)c1ccccc1`, the Potency entry in assay [1], in assay [2], in assay [3], in [5], in [6] and in [19] was “inactive” in each case. The call in [4] (at 9.27 µM (top of the series)) and in [4] (at 44.8 µM (top of the series)) was inactive. The activity change, negative = cytotoxicity in assay [7] is 7.76% [at 11.6 µM] (inactive); in assay [8], 16.8% [at 11.6 µM] (inactive); in assay [9], 2.82% [at 11.6 µM] (inactive); in assay [10], 3.68% [at 11.6 µM] (inactive); in assay [11], 4.98% [at 11.6 µM] (inactive); in [12] it was 1.47% [at 11.6 µM] (inactive). Further, the activity change, negative = cytotoxicity was 0.914% [at 11.6 µM] (inactive) in [13]; 14.4% [at 11.6 µM] (inactive) in assay [14]; 12.2% [at 11.6 µM] (inactive) in assay [15]; 0.747% [at 11.6 µM] (inactive) in [16]; 2.46% [at 11.6 µM] (inactive) in assay [17]. Further, the activity, negative = cell killing in [18] (setting [22]) was -8.97% (inactive); in assay [18] (setting [23]), 11.2% (inactive); in assay [18] (setting [24]), 7.75% (inactive).

Turning to `CN(Cc1cc(Br)cc(Br)c1N)C1CCCCC1`, the Potency result in assay [1], in [2], in [3], in assay [5], in assay [6] and in assay [7] was “inactive” throughout. Further, the Potency result in assay [8], in [9], in assay [10], in [20], in assay [11] and in assay [12] was “inactive” each time. Further, the Potency result in assay [13], in assay [14], in assay [15], in assay [16] and in assay [17] was “inactive” throughout. The call in assay [4] (setting [21]) was inactive. In addition, the activity, negative = cell killing was -30.4% (inactive) in assay [18] (setting [22]) and -4.61% (inactive) in [18] (setting [24]). Besides, the Potency in assay [18] (tumour line A) is 5.62 µM (active).
